The values that follow come from PubChem BioAssay AID720697 (Broad Institute, 2013).

Entries with a potency or affinity are not part of this list. Records with an inconclusive call do not appear. Unmarked numbers belong to inactive results. Activity calls are given as the source filed them.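 How the source made its calls: active means signal loss with fitted half-maximal concentration at or below twice the top valid tested dose in every test run; inconclusive means runs disagree, flat 30 to 70% signal loss, or poor fit; inactive means all runs flat, opposite direction, or potency beyond limit.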

This assay is described as follows: HEK293T cytotoxicity, dose response, cytotoxicity control for miR-122 modulator project, cell-based, inhibitor set, cherry-pick, set 2 (AID 720697).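 Further: 0% = median of neutral control wells and -100% = MG132 positive control wells.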 As to conditions: HEK293T viability, CellTiter-Glo luminescence, 48 h; series mostly up to 26 µM. A general note: Cellular ATP, detected with luciferase, serves as a proxy for viable cell number.
Regarding `COc1ccc(S(=O)(=O)N(C)C[C@@H]2Oc3cc(-c4cccc(F)c4)ccc3S(=O)(=O)N([C@H](C)CO)C[C@H]2C)cc1`, the outcome was inactive.
Still for that read-out and setting: under `O=C(Nc1ccccc1)N1C[C@@H]2[C@H](c3ccccc31)[C@H](CO)N2C(=O)c1ccncc1` stands “inactive”; under `CN1C(=O)c2cc(NC(=O)Nc3ccc(Cl)cc3)ccc2OC[C@H]2O[C@H](CC(=O)NCCN3CCCCC3)CC[C@H]21`, “inactive”; under `CCN(C[C@H]1[C@H](c2ccccc2)[C@@H](CO)N1S(C)(=O)=O)C(=O)C1CC1`, “inactive”.
Same read-out and setting: under `COC(=O)c1c(N)nc(C)n1-c1ccc(OC)cc1` stands “inactive”; under `CC(=O)N1[C@@H](CO)[C@@H](c2ccccc2)[C@@H]1CNC(=O)CN1CCOCC1`, “inactive”; under `CCN(C[C@@H]1[C@@H](c2ccc(C3=CCCCC3)cc2)[C@@H](CO)N1CC1CC1)C(C)=O`, “inactive”.
Same read-out and setting: under `CN1C(=O)c2cc(NC(=O)Nc3ccccc3Cl)ccc2OC[C@H]2O[C@H](CC(=O)O)CC[C@H]21` stands “inactive”; under `CCOc1ccc(NC(=S)N(CCCN2CCCC2)Cc2cccn2Cc2ccc(Cl)cc2)cc1`, “inactive”; under `CN1C(=O)c2cc(NC(=O)Nc3ccccc3F)ccc2OC[C@@H]2O[C@H](CC(=O)O)CC[C@@H]21`, “inactive”.
In the case of `C[C@H]1CN([C@@H](C)CO)S(=O)(=O)c2ccc(C3=CCCC3)cc2O[C@H]1CN(C)Cc1cccnc1`, the call was inactive.
Still for that read-out and setting: under `CN1C(=O)c2cc(NC(=O)c3cccs3)ccc2OC[C@H]2O[C@H](CC(=O)NCC(F)(F)F)CC[C@H]21` stands “inactive”.
On the same count and under the same terms, under `CCC(=O)N1[C@H](CO)[C@H](c2ccccc2)[C@@H]1CN(CC)C(=O)c1ccccc1` stands “inactive”.
As for `Fc1ccccc1-c1nc(-c2ccncc2)no1`, the activity change, negative = cytotoxicity was -1.62% [at 6 µM].
Still for that read-out and setting: for `C=CCc1c(OC)ccc2ccc(=O)oc12` the value was -1.92% [at 6 µM].
With `O=c1c2cc(N3CCOCC3)ccc2[nH]c(=S)n1CCCN1CCCC1`, the result was inactive.
Same read-out and setting: under `Cc1nnc(NC(=O)CSc2nc(C(C)C)nc3sc(C)c(C)c23)s1` stands “inactive”; under `CN(C)CCNc1ncnc2c1sc1nc(-c3ccccc3)c3c(c12)CCCC3`, “inactive”.
`CCN(C[C@H]1N[C@H](CO)[C@H]1c1ccc(C2=CCCC2)cc1)C(=O)c1cccnc1`: the call was inactive.
As for `O=C(CN1CCOCC1)NC[C@@H]1N[C@@H](CO)[C@@H]1c1ccc(-c2ccccc2)cc1`, the outcome was inactive.
On the same count and under the same terms, under `C[C@@H]1CN([C@H](C)CO)S(=O)(=O)c2ccc(C3=CCCCC3)cc2O[C@@H]1CN(C)C(=O)Nc1ccc2c(c1)OCO2` stands “inactive”; under `COc1ccc(S(=O)(=O)Nc2cc(C)cc(C)n2)c2ccccc12`, “inactive”.
Same read-out and setting: for `CCNC(=O)Nc1ccc2c(c1)C(=O)N(C)[C@H]1CC[C@@H](CC(=O)NCCOC)O[C@@H]1CO2` the value was “inactive”.
As for `CCC(=O)NC[C@H]1[C@H](c2ccc(C3=CCCC3)cc2)[C@H](CO)N1C(C)=O`, the call was inactive.
On the same count and under the same terms, under `CN1C(=O)c2cc(NC(=O)c3cccc(F)c3)ccc2OC[C@@H]2O[C@H](CC(=O)O)CC[C@H]21` stands “inactive”; under `CC(=O)Nc1ccc2c(c1)C(=O)N(C)[C@@H]1CC[C@H](CC(=O)NCCCN3CCOCC3)O[C@@H]1CO2`, “inactive”.
In the case of `CCCC#Cc1ccc2c(c1)O[C@H](CN(C)C(=O)COC)[C@H](C)CN([C@@H](C)CO)S2(=O)=O`, the result was inactive.
Still for that read-out and setting: under `Cc1ccc(NCC(=O)c2ccccc2)cc1Cl` stands “inactive”; under `O=C(c1cccnc1)N1C[C@H]2[C@@H](c3ccccc31)[C@H](CO)N2C(=O)C1CCCC1`, “inactive”; under `CCCNC(=O)N1[C@@H]2CN(C(=O)c3ccccc3)c3ccccc3[C@@H]2[C@@H]1CO`, “inactive”.
The same measure, in the same setting: for `COC(=O)c1nn(-c2ccccc2)c(Sc2ccc(Cl)cc2)c1/C=N/O` the value was “inactive”.
Same read-out and setting: for `CN(C)CCCNC(=O)C[C@H]1CC[C@H]2[C@@H](COc3ccc(NC(=O)c4ccccc4F)cc3C(=O)N2C)O1` the value was “inactive”; for `N#CCc1c(C#N)c(N)nc(N2CCN(S(=O)(=O)c3ccccc3)CC2)c1C#N`, “inactive”.
Consider `CN1C(=O)c2cc(NC(=O)C3CCOCC3)ccc2OC[C@H]2O[C@H](CC(=O)NCc3ccc4c(c3)OCO4)CC[C@@H]21`, for which the compound was classed as inactive.
On the same count and under the same terms, for `COCC(=O)N(C[C@@H]1N[C@H](CO)[C@H]1c1ccc(-c2cccnc2)cc1)C(C)C` the value was “inactive”; for `CO[C@@H]1CN(C)C(=O)c2cc(NC(=O)Nc3cc(Cl)cc(Cl)c3)ccc2OC[C@H](C)NC[C@H]1C`, “inactive”; for `CCOC(=O)CSc1nnnn1-c1cccc2ccccc12`, “inactive”.
Still for that read-out and setting: under `CNC(=O)C[C@H]1CC[C@@H]2[C@H](COc3ccc(NC(=O)c4ccccc4OC)cc3C(=O)N2C)O1` stands “inactive”; under `Cc1ccc(-c2cnc3c(c2)C(=O)N([C@H](C)CO)C[C@@H](C)[C@H](CN(C)CC2CCCCC2)O3)cc1`, “inactive”.
